The panel holds about 83,000 compounds, 20% with a hit somewhere; the sample as a whole holds those more often.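 Plates (96-well) were seeded with cells, treated with compound at one concentration, and incubated for 48 hours before percent growth was determined.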 A number with no mark means an inactive call. Calls of active or inactive are those of the source. The calls were made as follows: active = growth percent below 10; inactive = the rest.
How the values were obtained:
Test in all cases: NCI-60 one-dose screen, 48 h (100 = growth as untreated, 0 = no growth, -100 = all killed)
Details in all cases: 10 µM unless noted
SK-MEL-2 melanoma = test system: SK-MEL-2 melanoma
EKVX NSCLC = test system: EKVX NSCLC
SN12C renal = test system: SN12C renal
UO-31 renal = test system: UO-31 renal
TK-10 renal = test system: TK-10 renal
ACHN renal = test system: ACHN renal
CAKI-1 renal = test system: CAKI-1 renal
A498 renal = test system: A498 renal
CCRF-CEM leukemia = test system: CCRF-CEM leukemia
MOLT-4 leukemia = test system: MOLT-4 leukemia

| Compound | growth (SK-MEL-2 melanoma) | growth (EKVX NSCLC) | growth (SN12C renal) | growth (UO-31 renal) | growth (TK-10 renal) | growth (ACHN renal) | growth (CAKI-1 renal) | growth (A498 renal) | growth (CCRF-CEM leukemia) | growth (MOLT-4 leukemia) |
| --- | --- | --- | --- | --- | --- | --- | --- | --- | --- | --- |
| Cc1ccccc1/C=C1\CN(C(=O)OC(C)(C)C)C/C(=C\c2ccccc2C)C1=O | 86.4% | 55.6% | -6.85% (active) | 31.9% | 30.3% | -21.7% (active) | 28.8% | 84.8% | 2.95% (active) |  |
| N#Cc1nc(-c2ccccc2)oc1S(=O)(=O)N1CCOCC1 | 90.2% | 106% | 74.1% | 82.9% | 94.5% | -97.7% (active) | 66.9% | 89.7% | -20.9% (active) |  |
| Oc1c(Cl)cc(Cl)cc1/C=N/Nc1nnc(N/N=C/c2cc(Cl)cc(Cl)c2O)c2ccccc12 | 51.2% | 10.2% | 20% | 0.684% (active) | 37.8% | 7.55% (active) | -34.7% (active) | -2.98% (active) | 14% |  |
| COc1cc(-c2nc(SCC(C)C)nc(Nc3cccc4ccccc34)c2C#N)cc(OC)c1OC | 107% | 98.7% | 92.6% | 67.9% | 128% | 98.4% | 68.5% | 74.3% | 75% |  |
| CNC(=O)c1c(NC(=O)c2ccc(C(F)(F)F)cc2)sc2c1CCC(=O)C2 | -12.1% (active) | 9.76% (active) | 5.31% (active) | -94.3% (active) | 34.2% | -20.3% (active) | -32.9% (active) | -12.5% (active) | -5.31% (active) | 2.28% (active) |
| COc1ccc(C(=O)Nc2ncc(Cc3cccc(Cl)c3)s2)cc1OC | 8.92% (active) | 34.1% | 39.9% | 31.2% | 38.5% | 16.8% | 12.8% | 0.53% (active) | 17.3% |  |
| O=c1oc2c(cnc3ccccc32)cc1-c1ccsc1 | 106% | 95% | 95.1% | 79.3% | 123% | 93.9% | 84.5% | 107% | 94.6% |  |
| O=C1/C(=C/c2ccccc2Br)COc2ccc(O)c(O)c21 | 48.8% | 61.7% | -67.6% (active) | -92.1% (active) | 29.5% | -44.9% (active) | 22.2% | 116% | 1.62% (active) | 2.79% (active) |
| COc1cc(/C=C\c2cc(/C=C\c3ccc(O)c(OC)c3)n(C(=O)COc3ccc(Cl)cc3Cl)n2)ccc1O | -4.36% (active) | 38.4% | 8.09% (active) | 8.72% (active) | 20.5% | 18.7% | 14.8% | 17.6% | 4.35% (active) |  |
| C=C(C)[C@@H]1CC[C@]2(C)[C@H](CC=C3[C@@H]4[C@H](C)[C@@H](C)CC[C@]4(CO)CC[C@]32C)[C@@]1(C)CCCN | -24.7% (active) | 74.1% | -4.38% (active) | 34.1% | -68.3% (active) | 63.4% | 22.4% | 72.5% | 0.722% (active) |  |
| O=C(Cn1cc(CN2CCCCCC2)nn1)Nc1ccc2c(ccn2Cc2ccccc2)c1 | 93.2% | 96.1% | 101% | 54.4% | 92.2% | 107% | 87.6% | 95.2% | 1.87% (active) |  |
| Fc1ccc(Nc2nc3nonc3nc2Nc2ccc(I)cc2)cc1 | -39.7% (active) | 3.92% (active) | -5.7% (active) | -7.55% (active) | -2.84% (active) | 4.53% (active) | 11.3% | -36.1% (active) | 1.66% (active) | -35.7% (active) |
| CC(C)(C)n1cc(-c2ccnc(NCCNS(=O)(=O)c3cccc4ccccc34)c2)c(-c2cccc(F)c2)n1 | -35.3% (active) | 8.04% (active) | -88.4% (active) | -38.2% (active) | -80% (active) | -58.5% (active) | -54.7% (active) | -73.1% (active) | 11% |  |
| O=C(Nc1cccc([N+](=O)[O-])c1)c1cc2ccccc2cc1O | 1.68% (active) | 3.68% (active) | 0.988% (active) | 4.6% (active) | 17.4% | 0.0296% (active) | -22.9% (active) | 1.58% (active) | -12.7% (active) |  |
| COc1cc2c(c(OC)c1OC)CCC(c1cccc(C(=O)Nc3cccc(Br)c3)c1)O2 (stereo not drawn) | 76.8% | 50.4% | 55.9% | 54.7% | 78.7% | 84.3% | 57.8% | 28.8% | 69% |  |
| COC(C(=O)[C@@H](O)[C@@H](C)O)[C@@H]1Cc2cc3cc(O[C@H]4C[C@@H](O[C@H]5C[C@@H](O)[C@H](O)C(C)O5)[C@H](O)C(C)O4)c(C)c(O)c3c(O)c2C(=O)[C@H]1O[C@H]1C[C@@H](O[C@H]2C[C@@H](O[C@H]3C[C@@H](O)[C@H](OC)C(C)O3)[C@@H](O)C(C)O2)[C@H](O)C(C)O1 (stereo partly drawn) | -43.7% (active) | 12.3% | 15.9% | -8.18% (active) | -2% (active) | 4.45% (active) | 13.7% | -47.5% (active) | 9.56% (active) |  |
| CC[C@@H](C(=O)[C@@H](C)[C@@H](O)[C@H](C)[C@@H]1O[C@@H]([C@@H](CC)C(=O)NCCc2ccc(F)cc2)CC[C@@H]1C)C1O[C@]2(C=CC(=O)[C@]3(CC[C@@](C)([C@H]4CC[C@](O)(CC)[C@H](C)O4)O3)O2)[C@H](C)C[C@@H]1C (stereo partly drawn) | 53% | 29.6% | 37.7% | 19.2% | 16.6% | 9.48% (active) | 14.2% | 34.6% | 40.1% | 19.2% |
| COc1ccc(-c2nc3c(c(-c4ccccc4)nn3-c3ccccc3)c(-c3ccc(N4CCN(C)CC4)cc3)c2C#N)cc1 | 106% | 104% | 93.7% | 76.2% | 99% | 95.3% | 90% | 99.6% | 85.3% |  |
| C[C@]12C=CC(=O)C=C1CCC1C2[C@@H](O)C[C@@]2(C)C1CC[C@]2(O)C(=O)COC(=O)CCC(=O)O (stereo partly drawn) | 117% | 74.2% | 74.2% | 92.2% | 116% | 102% | 82.5% | 89.2% | 60.9% |  |
| Cc1nnc(-n2c(O)cc(=O)n(-c3ccccc3)c2=S)nc1/C=C/c1ccc(N(C)C)cc1 | 55.2% | 66.7% | 65.3% | 17.1% | 28.1% | 62% | 23.4% | 52.1% | 52.5% |  |
| CC1(C)c2[nH]c3ccccc3c2C[C@]2(C)[C@H]3CC=C4[C@@H]5C[C@@](C)(C(N)=O)CC[C@]5(C)CC[C@@]4(C)[C@]3(C)CC[C@@H]12 | 80.3% | 31.9% | 61.8% | 47.3% | 84.2% | 45.7% | 57.7% | 67.9% | 54.7% |  |
| Cn1c(=O)c2c(nc(NC3=NS(=O)(=O)c4ccccc43)n2CC(=O)N2CCc3ccccc32)n(C)c1=O | 106% | 102% | 96.9% | 75.9% | 108% | 102% | 92.7% | 58.9% | 101% | 112% |
| O=C(CSc1nc2sc3c(c2c(=O)n1-c1ccccc1)CCCCC3)N/N=C/c1ccc(F)cc1 | 91.9% | 80% | 16.3% | 88.2% | 69.1% | 26.8% | -13.7% (active) | 89.7% | 46% |  |
| CCc1ccc(Oc2cn[nH]c2-c2ccc(OCCc3ccc(F)cc3)cc2O)cc1 | 90.1% | 87.9% | 95.3% | 81.7% | 66.8% | 94% | 100% | 105% | 95.6% |  |
| N#Cc1c(-c2ccc(Cl)cc2)nc(SCC(=O)NC2=NN=C(c3ccccc3)CS2)[nH]c1=O | 82.9% | 86.2% | 97.4% | 71.2% | 119% | 88.9% | 77% | 97.6% | 63.8% |  |
| C[C@H](NC(=O)[C@@H](C)N)[C@H](Oc1ccc2c(cnn2-c2ccc(F)cc2)c1)c1ccc2c(c1)OCCO2 | 65.8% | 43.5% | 42.6% | 18.5% | 70.5% | 59% | 20.4% | 91.2% | 15.5% |  |
| O=C(c1ccc(Cl)cc1)N1CCN(c2ccnc3cc(Cl)ccc23)CC1 | 88.9% | 96.4% | 91.2% | 58% | 108% | 85.8% | 85.7% | 55.6% | 90.9% |  |
| CCOC(=O)C1=C(NC)OCC1=O | 116% | 99.3% | 103% | 88.3% | 99.4% | 110% | 100% | 86.1% | 101% | 97.3% |

Reference: PubChem BioAssay (NCI)
